Composite z-score, z-score and composite Z-score data for five molecules are collected here from PubChem BioAssay.

The subject of assay [1] is Human papillomavirus type 1a protein E7 (residues 44-93). As to the kind of experiment: small molecules binding HPV E7 44-93 – biochemical, small-molecule microarray, residues 44-93, 635 nm fluorescence, primary screen (AID 1108).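 Also: E7 fragment applied at 1 µg/mL in TBST for 1 h at 4 C; score combines spot fluorescence with its signal to noise ratio.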 The settings on record: fluorescence 635 nm, higher = more signal.
The nature of assay [2]: hepatitis C replication reporter changes, two-sided – Huh7 cells, luciferase reporter, HCV replication inhibitor project, primary screen (AID 1109).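 Also: huh7 hepatoma cells harbouring a luciferase neomycin HCV replicon reporter; luciferase luminescence as measure of HCV replicon replication; test concentration not given here.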 As to conditions: Huh7 HCV replicon luciferase reporter, 48 h; higher = more signal.
Assay [3] has as its target Left-right determination factor 2 (Homo sapiens) (UniProt O00292). The experiment in a line: small molecules binding LEFTY2 protein – biochemical, small-molecule microarray, 635 nm fluorescence scan, primary screen (AID 1110). The settings on record: higher = more signal.
Assay [4] deals with Calmodulin-1 (Homo sapiens) (UniProt P0DP23). As to the kind of experiment: small molecules binding calmodulin-1 with EGTA – biochemical, small-molecule microarray, Cy5-labelled CALM1, profiling panel (AID 1111).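 Also: labelled calmodulin applied in Tris saline Tween buffer holding calcium plus EGTA and DTT.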 The settings on record: Cy5-CALM1 binding fluorescence, higher = more signal.
Assay [5] has the same target. As to the kind of experiment: small molecules binding Ca-loaded calmodulin-1 – biochemical, small-molecule microarray, Cy5-labelled CALM1, plus calcium, artefact control for SMM control-protein annotation, profiling panel (AID 1112).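 Also: score merges spot fluorescence with signal to noise from triplicate slides.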 The settings on record: Cy5-CALM1 binding fluorescence, higher = more signal.
Assay [6] in a line: probe aWnt5a binding to arrayed compounds – biochemical, biotinylated probe, 635/667 nm fluorescence, primary screen (AID 1113).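 Also: score merges 667 nm fluorescence intensity with signal-to-noise per printed feature.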 The settings on record: small-molecule microarray, higher = more signal.
The nature of assay [7]: probe aShh binding to arrayed compounds – biochemical, biotinylated probe, 635/667 nm fluorescence, primary screen (AID 1114).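 Also: probe is biotin-labelled aShh protein from a stem cell growth factor screen; measures binding of labelled protein to compounds printed on the slide; score merges feature fluorescence at 667 nm with signal-to-noise.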 The settings on record: small-molecule microarray, higher = more signal.
Assay [8] in a line: probe aNog binding to arrayed compounds – biochemical, biotinylated probe, 635/667 nm fluorescence, primary screen (AID 1115).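 Also: probe is biotinylated aNog protein used at 0.15 µg/mL for 1 h at 4 C; z-score combines 667 nm fluorescence of each spot with its signal to noise.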 The settings on record: small-molecule microarray, higher = more signal.
Assay [9] addresses Torsin-1A-interacting protein 1 (Homo sapiens) (UniProt Q5JTV8). The experiment in a line: compound microarray binding of lysate hLAP1 – cell lysate, small-molecule microarray, COS7 lysate, 635/667 nm fluorescence, primary screen (AID 1116). The settings on record: 635 nm fluorescence, higher = more signal.
In assay [10] the target is Alpha-bungarotoxin (Bungarus multicinctus) (UniProt P60615). As to the kind of experiment: compounds binding labelled alpha-BTX control protein – biochemical, small-molecule microarray, Alexa647 label, 635/667 nm fluorescence, artefact control for SMM control protein annotation, profiling panel (AID 1117). The settings on record: alpha-BTX-A647 binding fluorescence, higher = more signal.
Chain of Alpha-bungarotoxin (Bungarus multicinctus) (P60615 whole entry, looked up): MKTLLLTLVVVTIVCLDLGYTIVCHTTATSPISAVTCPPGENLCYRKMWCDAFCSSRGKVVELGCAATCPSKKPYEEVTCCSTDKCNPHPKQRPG

In assay [11] the target is Albumin (Bos taurus) (UniProt P02769). As to the kind of experiment: compounds binding labelled BSA control protein – biochemical, small-molecule microarray, Alexa647 label, 635/667 nm fluorescence, artefact control for SMM control protein annotation, profiling panel (AID 1118).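 Also: score merges 667 nm emission intensity and signal-to-noise per printed compound spot.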 As to conditions: BSA-A647 binding, fluorescence 635 nm, higher = more signal.
Chain of Albumin (Bos taurus) (P02769 whole entry, looked up): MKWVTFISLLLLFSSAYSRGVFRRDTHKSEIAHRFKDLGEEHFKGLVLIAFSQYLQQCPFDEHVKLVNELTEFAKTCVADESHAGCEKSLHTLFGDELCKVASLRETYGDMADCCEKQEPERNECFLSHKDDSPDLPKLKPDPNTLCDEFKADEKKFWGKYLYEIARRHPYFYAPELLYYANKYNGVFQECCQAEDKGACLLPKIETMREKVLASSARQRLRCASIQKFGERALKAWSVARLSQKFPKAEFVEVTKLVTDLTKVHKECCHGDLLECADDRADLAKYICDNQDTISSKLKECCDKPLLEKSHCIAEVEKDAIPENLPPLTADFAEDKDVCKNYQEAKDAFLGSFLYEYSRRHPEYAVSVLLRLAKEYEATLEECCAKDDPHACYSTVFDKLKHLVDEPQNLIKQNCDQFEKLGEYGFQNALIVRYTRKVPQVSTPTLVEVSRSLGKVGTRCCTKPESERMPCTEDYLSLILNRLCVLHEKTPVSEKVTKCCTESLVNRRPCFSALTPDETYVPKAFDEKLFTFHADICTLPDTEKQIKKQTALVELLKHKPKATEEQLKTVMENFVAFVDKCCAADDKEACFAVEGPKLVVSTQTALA
The nature of assay [12]: probe aXIP binding to arrayed compounds – biochemical, NeuroSMM set, 635/667 nm fluorescence, primary screen (AID 1119).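 Also: probe is the protein aXip251-270 applied at 1 µg/mL to compound-printed slides; binding of probe to printed compounds measured as 667 nm fluorescence plus signal to noise.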 The settings on record: small-molecule microarray, higher = more signal, called active from +8 up or from −8 down.
Assay [13] can be described thus: probe aNOTCH3 binding on compound microarray – biochemical, small-molecule microarray, 635/667 nm fluorescence, primary screen (AID 1120).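 Also: probe is a biotin-tagged antibody raised against NOTCH3 rather than NOTCH3 protein; score merges spot fluorescence near 667 nm with spot signal to noise.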 As to conditions: higher = more signal.
The nature of assay [14]: probe aNOTCH2 binding on compound microarray – biochemical, small-molecule microarray, 635/667 nm fluorescence, primary screen (AID 1121).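 Also: score merges feature fluorescence read at 667 nm with its signal to noise.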 As to conditions: higher = more signal.
In assay [15] the target is Carbonic anhydrase 2 (Homo sapiens) (UniProt P00918). As to the kind of experiment: compounds binding carbonic anhydrase 2 – biochemical, small-molecule microarray, Alexa647-labelled CAII, profiling panel (AID 1122). As to conditions: CAII-A647 binding fluorescence, higher = more signal.
Assay [16] is described as follows: COS7 lysate on small-molecule microarray, probe aHis, 635 nm (AID 1123).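 Also: z-score combines 667nm fluorescence intensity with signal-to-noise per printed compound spot.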 The settings on record: COS7 cell lysate, fluorescence, higher = more signal.
A short description of assay [17]: probe aLAP1 signal on lysate-treated microarray – cell lysate, small-molecule microarray, COS7 lysate, primary screen (AID 1124).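 Also: lysate comes from COS7 cells expressing LAP1 and is applied at 0.3 µg/mL; score merges spot fluorescence near 667 nm with signal-to-noise over triplicate slides.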 The settings on record: probe aLAP1, fluorescence, higher = more signal.
Assay [18] deals with Sam68 (KHDRBS1). As to the kind of experiment: compounds binding KHDRBS1 protein – biochemical, small-molecule microarray, 635 nm fluorescence, primary screen (AID 1125).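 Also: score merges 667 nm channel intensity with signal to noise over triplicate slides.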 The settings on record: higher = more signal.
Assay [19] has as its system Chordin-like protein 2 (CHRDL2). As to the kind of experiment: compounds binding chordin-like 2 – biochemical, small-molecule microarray, 635 nm fluorescence, primary screen (AID 1126).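 Also: printed compound slides probed with Chrdl2 protein at 4 µg/mL for 1 h at 4 C; score merges 667 nm emission intensity with signal to noise over three replicate slides.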 The settings on record: fluorescence 635 nm, higher = more signal.
Assay [20] concerns the target Concanavalin-A (Canavalia ensiformis) (UniProt P02866). As to the kind of experiment: compounds binding concanavalin A lectin – biochemical, small-molecule microarray, Alexa647 label, 635 nm, artefact control for SMM control protein annotation, primary screen (AID 1127).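 Also: z combines 667 nm emission intensity with signal-to-noise across three replicate slides.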 As to conditions: ConA-A647 binding fluorescence, higher = more signal.

Structures are written as SMILES. Calls of active or inactive are those of the source.

Chain of Left-right determination factor 2 (Homo sapiens) (O00292 whole entry, looked up): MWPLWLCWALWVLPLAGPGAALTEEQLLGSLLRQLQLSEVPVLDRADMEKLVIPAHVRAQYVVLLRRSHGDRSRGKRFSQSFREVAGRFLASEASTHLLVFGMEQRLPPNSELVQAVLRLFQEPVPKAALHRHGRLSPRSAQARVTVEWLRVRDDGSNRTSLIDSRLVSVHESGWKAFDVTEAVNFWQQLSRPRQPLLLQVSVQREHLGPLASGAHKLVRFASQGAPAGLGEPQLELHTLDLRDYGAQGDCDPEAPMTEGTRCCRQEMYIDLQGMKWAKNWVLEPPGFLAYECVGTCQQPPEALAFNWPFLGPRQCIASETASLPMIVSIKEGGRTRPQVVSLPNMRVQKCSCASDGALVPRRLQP
Chain of Torsin-1A-interacting protein 1 (Homo sapiens) (Q5JTV8 whole entry, looked up): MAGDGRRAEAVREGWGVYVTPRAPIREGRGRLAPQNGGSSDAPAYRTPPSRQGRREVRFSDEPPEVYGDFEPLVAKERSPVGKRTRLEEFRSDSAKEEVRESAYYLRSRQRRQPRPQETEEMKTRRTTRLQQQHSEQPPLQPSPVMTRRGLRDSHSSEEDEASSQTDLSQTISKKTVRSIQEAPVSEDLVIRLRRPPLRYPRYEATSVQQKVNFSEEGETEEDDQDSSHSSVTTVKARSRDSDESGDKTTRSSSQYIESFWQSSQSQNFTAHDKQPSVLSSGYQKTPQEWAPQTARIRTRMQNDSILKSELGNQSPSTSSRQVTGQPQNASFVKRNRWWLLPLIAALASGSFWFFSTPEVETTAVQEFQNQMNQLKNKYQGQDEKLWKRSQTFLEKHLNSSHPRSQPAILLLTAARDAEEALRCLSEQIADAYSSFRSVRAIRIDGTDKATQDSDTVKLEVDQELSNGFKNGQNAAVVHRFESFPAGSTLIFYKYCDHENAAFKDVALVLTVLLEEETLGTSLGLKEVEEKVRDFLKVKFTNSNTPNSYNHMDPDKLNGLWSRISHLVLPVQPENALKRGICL
Chain of Concanavalin-A (Canavalia ensiformis) (P02866 whole entry, looked up): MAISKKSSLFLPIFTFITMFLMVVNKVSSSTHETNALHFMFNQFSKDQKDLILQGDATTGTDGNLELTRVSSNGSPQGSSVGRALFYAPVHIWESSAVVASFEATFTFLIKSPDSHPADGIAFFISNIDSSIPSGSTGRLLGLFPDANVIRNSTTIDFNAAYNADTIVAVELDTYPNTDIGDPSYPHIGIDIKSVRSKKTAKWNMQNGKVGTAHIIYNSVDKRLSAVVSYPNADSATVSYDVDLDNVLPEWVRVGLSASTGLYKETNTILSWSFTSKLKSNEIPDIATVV

Regarding `CC(=O)NCCCC[C@@H]1NC(=O)[C@@H]2C[C@H](C(=O)NCCCCN(C)C)[C@H](c3cccc(OCCO)c3)N2C1=O`, the composite z-score in assay [1] was -0.426; in [3] it was -0.419; in assay [4], 0.017; in assay [5], 0.0573; in [6] it was -0.0944; in assay [7], 0.0048. For the same molecule, the composite z-score in assay [8] was -0.0474; in assay [9], -1.4; in [10], 0.473; in assay [11] it was -0.374; in [13], -0.186; in assay [14], -0.112. For the same molecule, the composite z-score in assay [15] stood at 0.57; in assay [16] it was 0.944; in assay [17], 0.511; in [18] it was 0.259; in assay [19] it was 0.462; in [20] it was 0.664. The molecule further showed a z-score in assay [2] of 0.471. Besides, in [12], the composite Z-score is 0.714 (inactive).
Turning to `O=C1c2ccccc2[C@@]2(Cc3ccccc3N(CC(F)(F)F)C2=O)[C@H](c2ccc(CO)cc2)N1Cc1ccccc1Cl`, the composite z-score is 0.265 in assay [1]; 0.547 in [3]; -0.146 in assay [4]; -0.684 in assay [5]; -0.166 in assay [6]; -0.17 in assay [7]. Further, the composite z-score in assay [8] is -0.282; in assay [9], 0.156; in assay [10], 0.287; in assay [11], -0.465; in assay [13], -0.191; in assay [14], -0.228. In addition, the composite z-score in [15] was -0.227; in [16] it was -0.0414; in assay [17], -0.153; in [18], 0.428; in [19], 0.929; in assay [20] it was 0.409. The molecule further gave a z-score in assay [2] of 0.078. For the same molecule, in [12], the composite Z-score was 0.142 (inactive).
In the case of `C=C[C@H](COC(C)=O)N(C(=O)OC(C)(C)C)S(=O)(=O)c1ccc(Br)cc1`, the composite z-score in assay [1] is 0.4; in assay [3] it was 0.467; in assay [4], -0.159; in assay [5], -0.907; in [6], 0.205; in assay [7], 0.113. Also, the composite z-score in [8] was -0.0185; in [9], 0.395; in assay [10] it was 0.397; in assay [11], -0.19; in assay [13], 0.704; in assay [14], 0.463. For the same molecule, the composite z-score in assay [15] came to 0.162; in assay [16], 0.216; in assay [17] it was 0.0842; in assay [18] it was 0.355; in [19] it was 0.55; in assay [20] it was 0.193. This molecule also registered a z-score in [2] of -0.757. For the same molecule, the composite Z-score in [12] was -0.526 (inactive).
With `CCOC(=O)C[C@H]1[C@H](OC(=O)c2cc3ccccc3oc2=O)[C@@H](NC(=O)C2CCCCC2)c2cc(OCCCO)ccc2N1C(=O)c1ccccc1`, the composite z-score in assay [1] is 0.992; in assay [3], 0.493; in assay [4], -0.105; in assay [5], -0.236; in [6], -0.0405; in assay [7], -0.138. The composite z-score in assay [8] is -0.266; in [9] it was 0.294; in assay [10], -0.0403; in assay [11], 0.266; in [13], 0.281; in [14], -0.0482. The composite z-score is 0.274 in assay [15]; 0.112 in assay [16]; -0.0802 in assay [17]; 1.04 in assay [18]; 0.438 in [19]; 0.282 in assay [20]. The molecule further gave a z-score in [2] of -0.947. Further, the composite Z-score in assay [12] was -0.275 (inactive).
As for `CCOC(=O)C1=CCC(c2ccc(C)cc2)N(S(=O)(=O)c2ccc(C)cc2)C1` (stereo not given), the composite z-score in assay [1] is 1.12; in assay [3], 0.175; in assay [4], 0.367; in assay [5], 0.172; in assay [6] it was -0.0226; in assay [7], -0.0977. Moreover, the composite z-score is 0.542 in [8]; 0.81 in assay [9]; 1.15 in [10]; 0.0328 in assay [11]; 0.037 in [13]; -0.146 in assay [14]. The composite z-score is 0.251 in assay [15]; 1.43 in assay [16]; -0.347 in assay [17]; 0.747 in assay [18]; 0.137 in [19]; 0.995 in [20]. In [2], this molecule yielded a z-score of -0.905. Also, the composite Z-score in assay [12] is 0.798 (inactive).
